Drawing on ChEMBL document CHEMBL2218924, “A broad activity screen in support of a chemogenomic map for kinase signalling research and drug discovery” (Biochem J, 2013), this text covers residual activity for 1 compound.

Experiment [1] deals with T1, Ephrin type-A receptor 3 (Homo sapiens) (UniProt P29320).
T1 sequence (whole entry): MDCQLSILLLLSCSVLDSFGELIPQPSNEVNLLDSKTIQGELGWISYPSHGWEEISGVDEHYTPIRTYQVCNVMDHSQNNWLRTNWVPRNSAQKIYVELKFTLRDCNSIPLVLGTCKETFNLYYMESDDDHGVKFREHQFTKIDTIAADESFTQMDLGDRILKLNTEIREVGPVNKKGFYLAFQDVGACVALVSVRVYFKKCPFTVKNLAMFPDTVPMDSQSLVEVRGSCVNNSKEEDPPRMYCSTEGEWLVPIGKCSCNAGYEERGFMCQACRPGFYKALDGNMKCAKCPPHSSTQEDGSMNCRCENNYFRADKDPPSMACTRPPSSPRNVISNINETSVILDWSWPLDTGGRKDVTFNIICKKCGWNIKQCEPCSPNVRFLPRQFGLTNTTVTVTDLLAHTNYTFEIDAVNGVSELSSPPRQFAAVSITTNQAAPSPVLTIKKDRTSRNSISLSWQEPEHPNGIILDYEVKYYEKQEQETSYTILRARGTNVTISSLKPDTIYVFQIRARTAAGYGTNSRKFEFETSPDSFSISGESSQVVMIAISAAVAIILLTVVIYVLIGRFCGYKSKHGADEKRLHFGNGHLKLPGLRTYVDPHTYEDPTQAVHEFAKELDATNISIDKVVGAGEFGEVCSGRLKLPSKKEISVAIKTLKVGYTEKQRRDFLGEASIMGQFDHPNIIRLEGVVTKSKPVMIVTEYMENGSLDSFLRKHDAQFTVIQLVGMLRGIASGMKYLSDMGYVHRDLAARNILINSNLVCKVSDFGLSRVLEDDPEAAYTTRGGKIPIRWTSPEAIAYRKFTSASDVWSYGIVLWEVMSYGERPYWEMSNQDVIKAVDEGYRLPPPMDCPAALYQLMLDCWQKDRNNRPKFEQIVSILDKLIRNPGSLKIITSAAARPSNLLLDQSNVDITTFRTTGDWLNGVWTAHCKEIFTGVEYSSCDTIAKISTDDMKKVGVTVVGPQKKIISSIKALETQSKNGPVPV
The settings on record: at 10 µM.

For experiment [2], the target named is Ephrin type-A receptor 4 (Homo sapiens) (UniProt P54764). The settings on record: at 1 µM.
Chain of Ephrin type-A receptor 4 (Homo sapiens) (P54764 whole entry): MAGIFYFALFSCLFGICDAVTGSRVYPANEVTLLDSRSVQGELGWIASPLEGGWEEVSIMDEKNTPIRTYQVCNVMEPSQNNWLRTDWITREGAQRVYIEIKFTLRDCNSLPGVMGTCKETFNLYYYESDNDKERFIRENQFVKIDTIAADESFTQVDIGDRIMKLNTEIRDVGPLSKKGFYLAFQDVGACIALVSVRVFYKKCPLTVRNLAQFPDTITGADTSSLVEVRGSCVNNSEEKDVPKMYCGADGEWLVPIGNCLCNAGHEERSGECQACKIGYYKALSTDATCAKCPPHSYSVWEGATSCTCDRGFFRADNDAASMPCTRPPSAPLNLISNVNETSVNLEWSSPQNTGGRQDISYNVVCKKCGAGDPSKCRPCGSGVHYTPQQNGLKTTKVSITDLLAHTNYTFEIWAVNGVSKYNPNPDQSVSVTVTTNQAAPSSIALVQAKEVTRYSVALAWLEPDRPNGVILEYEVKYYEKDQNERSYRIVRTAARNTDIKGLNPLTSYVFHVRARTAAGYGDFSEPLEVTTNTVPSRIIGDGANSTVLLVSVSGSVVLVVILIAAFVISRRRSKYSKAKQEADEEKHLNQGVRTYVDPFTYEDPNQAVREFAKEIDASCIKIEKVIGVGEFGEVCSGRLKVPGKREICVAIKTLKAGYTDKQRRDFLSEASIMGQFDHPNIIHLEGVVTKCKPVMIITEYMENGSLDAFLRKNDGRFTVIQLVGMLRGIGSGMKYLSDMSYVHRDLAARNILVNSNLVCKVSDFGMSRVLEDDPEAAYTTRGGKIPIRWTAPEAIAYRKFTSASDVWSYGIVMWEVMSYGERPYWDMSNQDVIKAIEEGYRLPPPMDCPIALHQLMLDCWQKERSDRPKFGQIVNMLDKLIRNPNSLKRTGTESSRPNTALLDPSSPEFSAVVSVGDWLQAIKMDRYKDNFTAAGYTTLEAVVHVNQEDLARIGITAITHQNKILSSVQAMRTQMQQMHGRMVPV
Experiment [3] shares this target. The settings on record: at 10 µM.
The target of experiment [4] is Ephrin type-A receptor 5 (Homo sapiens) (UniProt P54756). As to conditions: at 1 µM.
Chain of Ephrin type-A receptor 5 (Homo sapiens) (P54756 whole entry): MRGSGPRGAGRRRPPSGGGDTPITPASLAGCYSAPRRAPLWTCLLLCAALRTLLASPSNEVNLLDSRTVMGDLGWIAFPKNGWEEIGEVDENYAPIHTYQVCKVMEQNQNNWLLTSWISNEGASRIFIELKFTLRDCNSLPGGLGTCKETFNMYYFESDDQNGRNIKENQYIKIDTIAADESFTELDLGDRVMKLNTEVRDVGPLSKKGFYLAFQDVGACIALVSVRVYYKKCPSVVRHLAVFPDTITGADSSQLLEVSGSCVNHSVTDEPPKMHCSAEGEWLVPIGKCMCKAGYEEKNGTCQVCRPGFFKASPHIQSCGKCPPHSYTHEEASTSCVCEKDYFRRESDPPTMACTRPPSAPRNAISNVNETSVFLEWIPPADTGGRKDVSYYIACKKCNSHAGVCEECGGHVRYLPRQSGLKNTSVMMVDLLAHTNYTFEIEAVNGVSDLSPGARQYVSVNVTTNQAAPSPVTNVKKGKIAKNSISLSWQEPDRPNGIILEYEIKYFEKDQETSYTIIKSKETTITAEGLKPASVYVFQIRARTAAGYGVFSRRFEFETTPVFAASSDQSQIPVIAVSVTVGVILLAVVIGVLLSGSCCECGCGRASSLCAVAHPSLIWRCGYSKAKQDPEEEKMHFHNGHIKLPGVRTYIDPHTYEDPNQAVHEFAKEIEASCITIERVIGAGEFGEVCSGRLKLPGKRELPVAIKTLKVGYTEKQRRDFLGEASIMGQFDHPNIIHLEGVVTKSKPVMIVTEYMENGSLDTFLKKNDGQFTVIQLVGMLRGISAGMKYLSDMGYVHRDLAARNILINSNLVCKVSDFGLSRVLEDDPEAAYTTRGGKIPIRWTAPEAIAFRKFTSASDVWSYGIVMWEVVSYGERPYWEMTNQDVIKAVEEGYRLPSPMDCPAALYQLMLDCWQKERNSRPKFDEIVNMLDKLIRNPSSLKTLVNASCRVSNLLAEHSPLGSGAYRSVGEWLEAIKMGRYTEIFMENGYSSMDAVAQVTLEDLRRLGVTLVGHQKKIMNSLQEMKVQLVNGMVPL
Experiment [5] has the same target. As to conditions: at 10 µM.
Experiment [6] has as its target Ephrin type-A receptor 7 (Homo sapiens) (UniProt Q15375). As to conditions: at 1 µM.
Experiment [7] has the same target. As to conditions: at 10 µM.
Experiment [8] concerns the target T2, Ephrin type-A receptor 8 (Homo sapiens) (UniProt P29322).
T2 sequence (whole entry): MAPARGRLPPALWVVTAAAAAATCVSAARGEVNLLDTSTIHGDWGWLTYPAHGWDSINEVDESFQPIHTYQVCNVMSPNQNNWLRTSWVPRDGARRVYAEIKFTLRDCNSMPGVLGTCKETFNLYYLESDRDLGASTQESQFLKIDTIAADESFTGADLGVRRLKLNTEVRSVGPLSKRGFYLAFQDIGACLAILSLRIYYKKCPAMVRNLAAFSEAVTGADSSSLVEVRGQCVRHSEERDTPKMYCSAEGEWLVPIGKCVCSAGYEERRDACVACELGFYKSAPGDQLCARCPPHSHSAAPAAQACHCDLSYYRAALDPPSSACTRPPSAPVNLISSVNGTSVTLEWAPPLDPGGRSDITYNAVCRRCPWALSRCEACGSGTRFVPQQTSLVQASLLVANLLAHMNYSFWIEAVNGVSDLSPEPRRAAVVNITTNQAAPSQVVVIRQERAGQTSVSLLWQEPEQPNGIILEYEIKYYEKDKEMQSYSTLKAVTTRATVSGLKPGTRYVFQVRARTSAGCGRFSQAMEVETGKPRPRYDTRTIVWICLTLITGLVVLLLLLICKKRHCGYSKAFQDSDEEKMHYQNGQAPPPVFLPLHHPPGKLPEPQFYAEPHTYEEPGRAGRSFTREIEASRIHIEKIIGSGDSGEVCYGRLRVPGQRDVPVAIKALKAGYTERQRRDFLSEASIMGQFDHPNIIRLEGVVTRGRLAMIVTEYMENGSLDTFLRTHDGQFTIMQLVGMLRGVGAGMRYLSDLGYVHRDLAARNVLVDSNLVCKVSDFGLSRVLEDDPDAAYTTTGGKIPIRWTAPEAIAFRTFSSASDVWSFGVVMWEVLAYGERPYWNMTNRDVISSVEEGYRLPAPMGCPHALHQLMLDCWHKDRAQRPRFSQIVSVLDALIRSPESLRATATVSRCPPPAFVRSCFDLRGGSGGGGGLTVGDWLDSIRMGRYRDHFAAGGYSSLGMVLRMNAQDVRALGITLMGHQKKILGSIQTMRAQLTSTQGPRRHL
The settings on record: at 1 µM.

For experiment [9], the target named is T2, Ephrin type-A receptor 8 (Homo sapiens). As to conditions: at 10 µM.
Experiment [10] has as its target T3, Ephrin type-B receptor 1 (Homo sapiens) (UniProt P54762).
T3 sequence (whole entry): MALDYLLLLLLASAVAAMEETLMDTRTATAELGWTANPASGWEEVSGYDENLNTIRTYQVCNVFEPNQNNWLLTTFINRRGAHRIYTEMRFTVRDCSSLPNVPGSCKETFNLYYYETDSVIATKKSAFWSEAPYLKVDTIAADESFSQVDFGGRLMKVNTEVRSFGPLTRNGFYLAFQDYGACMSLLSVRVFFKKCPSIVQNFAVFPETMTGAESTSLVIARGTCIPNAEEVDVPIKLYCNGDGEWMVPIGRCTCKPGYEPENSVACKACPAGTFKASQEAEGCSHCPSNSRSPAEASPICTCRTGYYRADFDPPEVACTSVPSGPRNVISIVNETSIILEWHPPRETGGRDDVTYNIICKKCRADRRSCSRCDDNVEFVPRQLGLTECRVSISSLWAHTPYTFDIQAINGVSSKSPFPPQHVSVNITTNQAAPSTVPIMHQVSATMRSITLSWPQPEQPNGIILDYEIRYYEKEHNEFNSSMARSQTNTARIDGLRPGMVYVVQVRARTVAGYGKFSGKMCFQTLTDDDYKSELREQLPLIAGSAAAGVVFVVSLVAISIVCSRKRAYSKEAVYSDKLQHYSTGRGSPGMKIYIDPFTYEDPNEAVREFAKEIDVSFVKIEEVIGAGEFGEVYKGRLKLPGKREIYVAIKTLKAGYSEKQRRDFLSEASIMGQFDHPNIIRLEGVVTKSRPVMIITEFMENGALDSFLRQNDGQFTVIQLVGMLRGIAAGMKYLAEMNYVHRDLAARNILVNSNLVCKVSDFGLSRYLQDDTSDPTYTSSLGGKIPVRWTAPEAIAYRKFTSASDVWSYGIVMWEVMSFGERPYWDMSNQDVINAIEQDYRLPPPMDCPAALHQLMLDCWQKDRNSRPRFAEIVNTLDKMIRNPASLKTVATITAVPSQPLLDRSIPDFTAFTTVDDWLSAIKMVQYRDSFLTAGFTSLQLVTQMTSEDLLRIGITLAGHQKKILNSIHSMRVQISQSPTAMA
As to conditions: at 1 µM.

Chain of Ephrin type-A receptor 7 (Homo sapiens) (Q15375 28-998 limits assumed): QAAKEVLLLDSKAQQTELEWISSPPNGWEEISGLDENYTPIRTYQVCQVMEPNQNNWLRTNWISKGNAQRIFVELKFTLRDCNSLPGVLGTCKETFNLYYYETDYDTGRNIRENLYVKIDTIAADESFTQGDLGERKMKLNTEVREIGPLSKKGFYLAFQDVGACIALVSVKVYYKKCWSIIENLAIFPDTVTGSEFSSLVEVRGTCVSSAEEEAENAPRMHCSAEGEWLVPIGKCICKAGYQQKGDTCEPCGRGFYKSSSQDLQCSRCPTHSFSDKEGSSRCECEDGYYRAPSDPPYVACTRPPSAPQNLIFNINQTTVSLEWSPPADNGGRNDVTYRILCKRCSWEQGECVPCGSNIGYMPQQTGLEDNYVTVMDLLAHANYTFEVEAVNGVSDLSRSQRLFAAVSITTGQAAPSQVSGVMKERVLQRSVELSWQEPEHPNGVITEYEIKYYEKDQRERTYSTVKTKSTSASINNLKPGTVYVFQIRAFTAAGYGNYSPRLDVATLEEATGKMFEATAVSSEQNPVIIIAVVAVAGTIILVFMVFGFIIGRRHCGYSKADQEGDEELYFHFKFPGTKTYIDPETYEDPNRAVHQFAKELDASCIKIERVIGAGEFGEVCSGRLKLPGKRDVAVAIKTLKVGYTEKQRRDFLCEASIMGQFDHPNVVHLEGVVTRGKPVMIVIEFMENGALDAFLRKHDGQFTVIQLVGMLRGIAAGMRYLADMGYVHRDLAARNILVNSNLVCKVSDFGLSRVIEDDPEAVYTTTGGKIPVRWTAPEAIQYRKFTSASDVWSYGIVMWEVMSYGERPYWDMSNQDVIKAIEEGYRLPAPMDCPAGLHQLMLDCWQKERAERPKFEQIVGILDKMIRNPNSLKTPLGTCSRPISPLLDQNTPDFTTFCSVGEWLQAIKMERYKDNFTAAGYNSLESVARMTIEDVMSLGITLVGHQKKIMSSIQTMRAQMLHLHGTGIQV

As to `N#C/C(=C(\N)Sc1ccc(N)cc1)c1ccccc1C(F)(F)F`, the residual activity (as a rule, the signal under treatment as a percentage of the control signal) in experiment [1] is 99%; in experiment [2] it was 116%; in experiment [3] it was 112%; in experiment [4], 98%; in experiment [5], 95%; in experiment [6], 99%. Moreover, the residual activity turned out to be 89% in experiment [7], 85% in experiment [8], 87% in [9] and 110% in [10].
